Experiment [1] in a line: compounds binding Alexa647 anti-His antibody – biochemical, small-molecule microarray, 635 nm fluorescence, artefact control for SMM control protein annotation, primary screen (AID 1128).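 Also: score merges feature fluorescence with signal-to-noise for each printed compound spot.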 Conditions: higher = more signal.
In experiment [2] the test system is Human papillomavirus type 1a E7 protein (residues 1-88). Briefly: HPV1a E7 small-molecule binders, primary screen, biochemical, small-molecule microarray, residues 1-88, 635 nm (AID 1129). Particulars: small-molecule microarray binding, fluorescence 635 nm; higher = more signal.
Experiment [3] addresses Focal adhesion kinase 1 (Homo sapiens) (UniProt Q05397). Kind of experiment: PTK2 protein binding on printed compound slides – biochemical, small-molecule microarray, 635/667 nm fluorescence, BSA, DTT, primary screen (AID 1130).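 Also: composite of spot emission at 667 nm and signal to noise over triplicate slides.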 Conditions: 635 nm fluorescence, higher = more signal.
In experiment [4] the test system is Fibrinogen (Alexa647-labelled). Briefly: Alexa647-fibrinogen binding to printed small molecules – biochemical, small-molecule microarray, 635/667 nm fluorescence, artefact control for SMM control-protein annotation, profiling panel (AID 1131).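 Also: z-score merges 667 nm fluorescence with per-spot signal-to-noise over triplicate slides.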 Particulars: fibrinogen-A647 binding fluorescence, higher = more signal.
The target of experiment [5] is Follistatin (Homo sapiens) (UniProt P19883). Briefly: FST protein binding to printed compounds – biochemical, small-molecule microarray, 635/667 nm fluorescence, primary screen (AID 1132). Particulars: 635 nm fluorescence, higher = more signal.
Chain of Follistatin (Homo sapiens) (P19883 whole entry, looked up): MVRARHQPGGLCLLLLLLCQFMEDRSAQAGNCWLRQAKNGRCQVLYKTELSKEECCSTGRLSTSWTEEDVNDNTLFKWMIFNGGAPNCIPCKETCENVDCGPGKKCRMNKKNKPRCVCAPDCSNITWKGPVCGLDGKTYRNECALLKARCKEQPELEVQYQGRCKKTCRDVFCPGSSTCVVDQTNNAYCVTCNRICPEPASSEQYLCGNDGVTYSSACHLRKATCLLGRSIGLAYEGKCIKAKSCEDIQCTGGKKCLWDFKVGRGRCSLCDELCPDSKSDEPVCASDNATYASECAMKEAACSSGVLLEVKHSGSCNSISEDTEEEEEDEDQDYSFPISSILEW
In experiment [6] the target is Fibroblast growth factor 2 (Homo sapiens) (UniProt P09038). Kind of experiment: basic fibroblast growth factor binding to printed compounds – biochemical, small-molecule microarray, 635/667 nm fluorescence, primary screen (AID 1133). Conditions: FGF2, fluorescence 635/667, higher = more signal.
Chain of Fibroblast growth factor 2 (Homo sapiens) (P09038 whole entry, looked up): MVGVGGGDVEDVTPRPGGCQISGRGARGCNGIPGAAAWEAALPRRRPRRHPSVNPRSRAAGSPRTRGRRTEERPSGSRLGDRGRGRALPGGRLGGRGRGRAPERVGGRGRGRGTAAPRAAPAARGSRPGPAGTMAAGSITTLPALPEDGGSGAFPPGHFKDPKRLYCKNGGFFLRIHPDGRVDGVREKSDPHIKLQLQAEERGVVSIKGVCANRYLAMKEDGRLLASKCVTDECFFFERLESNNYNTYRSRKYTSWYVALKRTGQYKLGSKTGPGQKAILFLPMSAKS
Experiment [7] is described as follows: JC-1 mitochondrial potential readout, lung cancer cells – cell-based, A549, JC-1 fluorescence, basal, 24 h, 100 nL, profiling panel (AID 1138).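 Also: A549 lung adenocarcinoma cells under basal conditions with no added stimulus; test concentration not given here.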 Particulars: higher = more signal.
In a further experiment the test system is Lefty1. Briefly: Lefty1 protein binding to printed compounds – biochemical, small-molecule microarray, 635/667 nm fluorescence, primary screen (AID 1139). Particulars: fluorescence 635/667, higher = more signal.
Experiment [8] deals with wheat germ agglutinin (Triticum aestivum), Alexa647-labelled. Kind of experiment: Alexa647-WGA lectin binding to printed small molecules – biochemical, small-molecule microarray, 635/667 nm fluorescence, artefact control for SMM control-protein annotation, profiling panel (AID 1140).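 Also: score merges 667 nm feature emission with signal to noise over triplicate slides.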 Conditions: WGA-A647 binding, 635 nm fluorescence, higher = more signal.
Experiment [9] concerns the target Luciferin 4-monooxygenase (Photinus pyralis) (UniProt P08659). Kind of experiment: inhibition of purified Photinus pyralis luciferase – biochemical, luminescence, purified enzyme, 2006 set, primary screen (AID 1141).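 Also: cell-free assay with purified firefly luciferase at 100 ng per well in PBS; test concentration not given here.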 Conditions: purified firefly luciferase, SteadyGlo luminescence, 30 min; higher = more signal, called active from +8 up or from −8 down.
The subject of experiment [10] is Wnt5a (protein binding on small-molecule microarray). Briefly: small molecules binding Wnt5a protein – biophysical, small-molecule microarray, 635/667 nm fluorescence, primary screen (AID 1142).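 Also: fluorescence read at 667 nm with signal to noise per printed feature.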 Particulars: 635 nm fluorescence, higher = more signal.
A short description of experiment [11]: ATP-based viability of Huh7 replicon cells – cell-based, CellTiter-Glo luminescence, basal, 48 h, cytotoxicity control for HCV replication inhibitor project, primary screen (AID 1143).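 Also: Huh7 hepatoma cells carrying a hepatitis C replication reporter with no stimulus; test concentration not given here.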 Particulars: higher = more signal, called active from +8 up or from −8 down.
Experiment [12] can be described thus: Pseudomonas biofilm growth suppression – PAO1 strain, BacTiter-Glo luminescence, LB-PBS, primary screen (AID 1144). Conditions: P. aeruginosa PAO1 biofilm, 12 h, higher = more signal.
Experiment [13] can be described thus: basal CRE-LacZ reporter activity in PC12 – cell-based, unstimulated, primary screen (AID 1145). Particulars: no forskolin, luminescence, 4.5 h, higher = more signal, called active from +8 up or from −8 down.
Experiment [14] can be described thus: forskolin-driven CRE-LacZ activity in PC12 – cell-based, CRE-LacZ reporter, forskolin-stimulated, primary screen (AID 1146).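 Also: PC12 cells with 6xCRE LacZ reporter stimulated by forskolin 10 µM; beta-galactosidase reporter signal reflecting CREB driven transcription.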 Conditions: luminescence, 4.5 h, higher = more signal, called active from +8 up or from −8 down.
Experiment [15] has as its target Streptavidin (Streptomyces avidinii) (UniProt P22629). Briefly: compounds binding control protein streptavidin – biophysical, small-molecule microarray, 635/667 nm fluorescence, artefact control for SMM compound annotation, primary screen (AID 1147).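 Also: signal reflects streptavidin binding to arrayed compounds as a control protein.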 Particulars: higher = more signal.
Experiment [16] is described as follows: probe aInhba binding on compound microarray – biochemical, small-molecule microarray, 635/667 nm fluorescence, primary screen (AID 1148).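 Also: score merges 667nm spot fluorescence with signal-to-noise for antibody binding to printed compounds.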 Conditions: higher = more signal.
The target of experiment [17] is Torsin-1A (Homo sapiens) (UniProt O14656). Kind of experiment: TOR1A wild-type binding on microarray – cell lysate, small-molecule microarray, lysate, 635/667 nm, primary screen (AID 1149). Conditions: COS7 hTOR1A-WT lysate, 635 nm fluorescence, higher = more signal.
Chain of Torsin-1A (Homo sapiens) (O14656 whole entry, looked up): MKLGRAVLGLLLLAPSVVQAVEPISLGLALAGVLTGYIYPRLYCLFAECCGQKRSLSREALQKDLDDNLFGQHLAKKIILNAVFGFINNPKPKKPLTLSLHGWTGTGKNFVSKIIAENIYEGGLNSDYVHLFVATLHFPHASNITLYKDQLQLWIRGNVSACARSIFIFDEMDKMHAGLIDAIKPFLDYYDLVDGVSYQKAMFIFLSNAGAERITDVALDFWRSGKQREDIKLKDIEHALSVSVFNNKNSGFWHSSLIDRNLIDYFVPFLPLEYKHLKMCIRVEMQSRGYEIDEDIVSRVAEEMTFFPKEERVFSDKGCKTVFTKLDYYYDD
Experiment [18] has the same target. Briefly: torsin A mutant lysate binding on microarrays – cell lysate, small-molecule microarray, COS7 lysate, 635/667 nm fluorescence, primary screen (AID 1150).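 Also: score pools 667 nm emission and signal to noise measuring lysate protein binding.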 Particulars: COS7 hTOR1A mutant lysate, 635 nm fluorescence, higher = more signal.
The test system of experiment [19] is Sonic hedgehog protein (Shh). Briefly: Sonic hedgehog microarray binding compounds – biochemical, small-molecule microarray, 635/667 nm fluorescence, primary screen (AID 1151).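 Also: Shh protein binding to compounds spotted on small-molecule microarray slides; score combines spot fluorescence intensity with signal-to-noise across triplicate slides.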 Particulars: 635 nm fluorescence, higher = more signal.

The structures appear in SMILES notation. Calls of active or inactive are those of the source. Unless noted, no rule for the calls is given here.

Chain of Streptavidin (Streptomyces avidinii) (P22629 whole entry, looked up): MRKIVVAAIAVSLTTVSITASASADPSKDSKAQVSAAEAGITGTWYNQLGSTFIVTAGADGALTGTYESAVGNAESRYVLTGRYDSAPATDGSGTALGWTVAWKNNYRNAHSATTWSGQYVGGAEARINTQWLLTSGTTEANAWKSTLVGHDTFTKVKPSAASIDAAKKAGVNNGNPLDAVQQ
Chain of Focal adhesion kinase 1 (Homo sapiens) (Q05397 whole entry, looked up): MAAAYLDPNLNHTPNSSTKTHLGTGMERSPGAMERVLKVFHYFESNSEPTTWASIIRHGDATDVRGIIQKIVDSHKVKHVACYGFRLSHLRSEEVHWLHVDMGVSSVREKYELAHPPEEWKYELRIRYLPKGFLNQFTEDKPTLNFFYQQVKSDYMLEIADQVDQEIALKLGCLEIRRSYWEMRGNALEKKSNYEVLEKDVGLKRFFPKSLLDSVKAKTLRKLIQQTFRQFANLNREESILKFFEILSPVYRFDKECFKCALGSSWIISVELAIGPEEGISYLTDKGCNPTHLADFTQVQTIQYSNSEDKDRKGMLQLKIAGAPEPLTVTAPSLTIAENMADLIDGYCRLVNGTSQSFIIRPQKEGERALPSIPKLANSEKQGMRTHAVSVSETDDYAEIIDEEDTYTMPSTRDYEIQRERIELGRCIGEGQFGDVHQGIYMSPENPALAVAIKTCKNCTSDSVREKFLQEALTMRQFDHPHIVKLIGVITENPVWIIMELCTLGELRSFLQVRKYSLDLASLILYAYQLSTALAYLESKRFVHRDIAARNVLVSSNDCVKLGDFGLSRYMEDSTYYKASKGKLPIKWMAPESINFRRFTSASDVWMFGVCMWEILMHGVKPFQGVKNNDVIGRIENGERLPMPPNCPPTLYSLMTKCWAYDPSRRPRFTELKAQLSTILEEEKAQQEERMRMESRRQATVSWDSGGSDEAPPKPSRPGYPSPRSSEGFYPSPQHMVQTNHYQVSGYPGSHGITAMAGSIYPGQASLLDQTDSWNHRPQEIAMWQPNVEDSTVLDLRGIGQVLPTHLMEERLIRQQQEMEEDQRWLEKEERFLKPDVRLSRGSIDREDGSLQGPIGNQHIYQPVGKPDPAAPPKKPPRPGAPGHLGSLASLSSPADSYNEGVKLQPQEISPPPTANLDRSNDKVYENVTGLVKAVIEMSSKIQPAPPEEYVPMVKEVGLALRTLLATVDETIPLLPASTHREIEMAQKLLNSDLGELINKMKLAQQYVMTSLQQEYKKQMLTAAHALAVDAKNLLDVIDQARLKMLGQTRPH
Chain of Luciferin 4-monooxygenase (Photinus pyralis) (P08659 whole entry, looked up): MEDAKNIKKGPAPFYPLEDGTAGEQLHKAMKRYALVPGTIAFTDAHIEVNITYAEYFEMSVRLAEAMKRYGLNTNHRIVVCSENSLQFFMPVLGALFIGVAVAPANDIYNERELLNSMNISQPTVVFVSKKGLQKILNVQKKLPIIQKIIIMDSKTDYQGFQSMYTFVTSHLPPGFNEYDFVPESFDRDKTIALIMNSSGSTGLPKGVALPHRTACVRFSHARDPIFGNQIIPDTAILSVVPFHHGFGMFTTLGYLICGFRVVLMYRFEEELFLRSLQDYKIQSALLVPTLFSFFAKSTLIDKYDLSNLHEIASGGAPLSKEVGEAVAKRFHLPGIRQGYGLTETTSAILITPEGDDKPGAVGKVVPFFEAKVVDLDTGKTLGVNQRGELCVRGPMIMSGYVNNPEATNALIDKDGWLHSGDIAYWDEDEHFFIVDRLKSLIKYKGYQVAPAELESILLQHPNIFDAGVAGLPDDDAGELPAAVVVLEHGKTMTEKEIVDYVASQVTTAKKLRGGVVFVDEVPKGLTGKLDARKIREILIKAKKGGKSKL

Regarding `Cc1ccc(S[C@]2(C(=O)NCC(F)(F)F)CC(=O)N(Cc3ccccc3C(F)(F)F)[C@@H]2c2ccc(CO)cc2I)cc1`, the composite z-score in experiment [1] is -0.227; in experiment [2], -0.727; in experiment [3], -0.604; in experiment [4] it was -0.992; in experiment [5], -0.638; in [6], -1.08. Besides, the composite z-score is -0.745 in the experiment with Lefty1; -0.154 in experiment [8]; -0.0722 in experiment [10]; -0.619 in [15]; -0.024 in experiment [16]; -2.42 in the experiment with Torsin-1A (Homo sapiens) [17]. The composite z-score was -1.67 with Torsin-1A (Homo sapiens) [18] and -0.402 in experiment [19]. Also, the z-score was 1.17 in experiment [7]; 0.84 (inactive) in experiment [9]; -1.26 (inactive) in [11]; -0.235 (inactive) in experiment [12]; -0.671 (inactive) in experiment [13]; 0.622 (inactive) in experiment [14].

On to `C#CCN([C@@H](Cc1ccc(O)cc1)C(=O)OC)[C@@H](/C=C/C1CC1)[C@H](O)Cc1ccccc1`, for which the composite z-score in experiment [1] was 0.241; in experiment [2] it was -0.968; in experiment [3], -0.0524; in experiment [4], -0.519; in [5] it was 0.814; in [6] it was -0.0354. Moreover, the composite z-score in the experiment with Lefty1 was 0.618; in experiment [8] it was -0.55; in [10], -0.595; in experiment [15], -0.492; in experiment [16], -0.128; with Torsin-1A (Homo sapiens) [17], -0.541. The composite z-score is -0.12 with Torsin-1A (Homo sapiens) [18] and 0.825 in [19]. In addition, the z-score in experiment [7] is -1.6; in experiment [9] it was -0.0396 (inactive); in experiment [11], -5.26 (inactive); in experiment [12], 0.709 (inactive); in [13] it was 16.1 (active); in experiment [14], 1.17 (inactive).

In the case of `O=C(CS)NCCCCCCNC(=O)[C@H]1C[C@H]2C(=O)N[C@@H](Cc3ccccc3)C(=O)N2[C@H]1c1ccc(O)cc1`, the composite z-score was determined as 1.29 in experiment [1]; 1.25 in [2]; 0.904 in experiment [3]; 0.476 in [4]; 1.22 in experiment [5]; 1.62 in experiment [6]. Besides, the composite z-score is 0.852 in the experiment on Lefty1; 0.195 in [8]; 0.491 in [10]; -0.513 in experiment [15]; -0.162 in [16]; 1.08 in the experiment with Torsin-1A (Homo sapiens) [17]. The results for the composite z-score (with Torsin-1A (Homo sapiens) [18]; in experiment [19]) were 0.768 and 1.62, respectively. Besides, the z-score in experiment [7] is -1.61; in [9], -1.17 (inactive); in [11] it was 0.167 (inactive); in experiment [12], -0.31 (inactive); in experiment [13], 0.822 (inactive); in [14], 0.368 (inactive).

With `O=C1O[C@@H](c2ccccc2)[C@@H](c2ccccc2)N2[C@@H](c3ccc(O)cc3)[C@]3(C(=O)Nc4ccc(C#CC5(O)CCCCCC5)cc43)[C@@H](C(=O)NC[C@H](O)c3ccccc3)[C@H]12`, the composite z-score is 0.326 in [1]; 0.899 in [2]; 0.551 in experiment [3]; 0.151 in experiment [4]; -0.538 in experiment [5]; -0.322 in experiment [6]. Further, the composite z-score in the experiment with Lefty1 was -0.218; in experiment [8] it was 0.297; in experiment [10], 0.0895; in [15], -0.508; in experiment [16] it was -0.0221; in the experiment with Torsin-1A (Homo sapiens) [17], 0.0581. In addition, the composite z-score with Torsin-1A (Homo sapiens) [18] was -0.135; in experiment [19], 0.217. Also, the z-score in experiment [7] was -1.31; in experiment [9], 0.27 (inactive); in [11], -1.42 (inactive); in experiment [12], -0.144 (inactive); in experiment [13], -0.606 (inactive); in experiment [14], -0.448 (inactive).

For the origin of these results see PubChem BioAssay.
